Test results published in PubChem BioAssay (Tox21).
Values joined by “and” are separate entries in the source; they are usually repeats but may differ in a detail not shown here. Equal values may be shown once. Records with an inconclusive call do not appear. Values without a mark were called inactive. Active and inactive are the calls of the source. Calls come from the whole dose curve; as a rule, active = well fitted cell-killing curve with a large enough effect in the repeat runs; inconclusive = weak or mixed curves, or effect the other way; inactive = no such curve, though single readings can be large or run the other way. Positions of bridges follow the written chain, without caps; N, C: chain ends. Non-standard residues stand in square brackets, D forms with d. Residues, ends and D or L forms follow the SMILES beside them. *: point of attachment. X1 = CC[C@@H](C)[C@@H](N)C1=N[C@H](C(=O)*)CS1; d(aIle) = CC[C@H](C)[C@@H](N)C(=O)O; dOrn = NCCC[C@@H](N)C(=O)O

assay: qHTS assay to identify small molecule antagonists of the glucocorticoid receptor (GR) signaling pathway - cell viability counter screen (AID 720693); settings: GR-bla HeLa viability, CellTiter-Glo luminescence, 18 h, with 5 nM dexamethasone present; series mostly up to 58.5 µM; viability change, negative = cytotoxic: at the top concentration; note: nearly all actives have a fitted effect of over 55% in size
% is set by controls: 0 for no effect and ±100 for the full control effect; potency is the fitted concentration of half-maximal effect.

| SMILES | viability change, negative = cytotoxic [%] | Potency |
| --- | --- | --- |
| O=[N+]([O-])c1ccc(O)c2ncccc12 | -7.14 |  |
| Cc1cc(Br)ccc1NC(=O)CCl |  | 43.6 µM (active) |
| O=P(O)(O)C(O)(Cn1ccnc1)P(=O)(O)O | 16.6 |  |
| CCOc1ccc(S(=O)(=O)O)c2cccnc12 | -0.766 |  |
| FC(F)(F)COCC(F)(F)F | -7.1 |  |
| CC(=NCc1ccccc1)c1ccccc1O | -2.92 |  |
| CC(=O)OCC(=O)[C@@]1(O)CC[C@H]2[C@@H]3CCC4=CC(=O)CC[C@]4(C)C3=CC[C@@]21C | 5.32 |  |
| O=C(O)/C=C/C(=O)Nc1ccc(S(=O)(=O)Nc2nccs2)cc1 | 4.27 |  |
| Cc1onc(-c2c(F)cccc2Cl)c1C(=O)N[C@@H]1C(=O)N2[C@@H]1SC(C)(C)[C@@H]2C(=O)O |  | inactive |
| O=C(O)c1cc2cc(Cc3cccnc3)ccc2o1 | -1.16 |  |
| CC[C@@H](C)[C@@H](N)C1=N[C@H](C(=O)N[C@@H](CC(C)C)C(=O)N[C@@H](CCC(=O)O)C(=O)N[C@@H](C(=O)N[C@@H]2CCCCNC(=O)[C@@H](CC(N)=O)NC(=O)[C@@H](CC(=O)O)NC(=O)[C@@H](Cc3cnc[nH]3)NC(=O)[C@@H](Cc3ccccc3)NC(=O)[C@@H]([C@H](C)CC)NC(=O)[C@@H](CCCN)NC2=O)[C@@H](C)CC)CS1 (X1-LE[d(aIle)][dK][dOrn][dI][dF][dH][dD][dN]; lactam 4-C) |  | inactive |
| NC(=O)[C@H]1O[C@@H](O)[C@H](O)[C@@H](O)[C@@H]1O | 2.48 |  |
| CC(C)C[C@H](NC(=O)[C@@H](COC(C)(C)C)NC(=O)[C@H](Cc1ccc(O)cc1)NC(=O)[C@H](CO)NC(=O)[C@H](Cc1c[nH]c2ccccc12)NC(=O)[C@H](Cc1cnc[nH]1)NC(=O)[C@@H]1CCC(=O)N1)C(=O)N[C@@H](CCCN=C(N)N)C(=O)N1CCC[C@H]1C(=O)NNC(N)=O |  | inactive |
| Cc1c(N)nc([C@H](CC(N)=O)NC[C@H](N)C(N)=O)nc1C(=O)N[C@H](C(=O)N[C@H](C)[C@@H](O)[C@H](C)C(=O)N[C@H](C(=O)NCCc1nc(-c2nc(C(=O)NCCCCN=C(N)N)cs2)cs1)[C@@H](C)O)[C@@H](O[C@@H]1O[C@@H](CO)[C@@H](O)[C@H](O)[C@@H]1O[C@H]1O[C@H](CO)[C@@H](O)[C@H](OC(N)=O)[C@@H]1O)c1cnc[nH]1 |  | inactive |
| NC(N)=NCCCCN=C(N)N | -4.72 |  |
| COc1ccc(/C=N/NC(=O)c2ccncc2)c(C(=O)O)c1OC | 5.78 |  |
| O=C1CCC(c2ccc(-n3ccnc3)cc2)=NN1 | 3.06 |  |
| Cc1cnc(C(=O)O)c[n+]1[O-] |  | inactive |
| COc1c(Br)cc(Br)c(C)c1Br | 22.2 |  |
| NCC(O)CC(=O)O (stereo unspecified) | 18.4 |  |
| O=C(N[C@H](CO)[C@H](O)c1ccc([N+](=O)[O-])cc1)C(Cl)Cl | -0.411 |  |
| O=C(CCCN1CCN2CCCC2C1)c1ccc(F)cc1 (stereo unspecified) | 4.74 |  |
| Nc1nc(/C(=C/CC(=O)O)C(=O)N[C@@H]2C(=O)N3C(C(=O)O)=CCS[C@H]23)cs1 | -7.05 |  |
| O=C1c2ccccc2CN2C(=O)c3ccccc3CN12 | 6.34 |  |

assay: qHTS assay for identifying genotoxic compounds that show differential cytotoxicity against isogenic chicken DT40 cell lines with known DNA damage response pathways - wild type cell line (AID 743012); settings: DT40 wild type chicken cells viability, CellTiter-Glo, 40 h; series mostly up to 68.4 µM; activity change, negative = cytotoxicity: at the top concentration; note: nearly all actives have a fitted effect of over 60% in size
Procedure, shortened: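 Using parental DT40 (300 cells/well), compounds delivered in DMSO incubate 40 h at 37 C/5% CO2. CellTiter-Glo reagent then stands 30 min at room temperature, and luminescence gives cell viability.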

| SMILES | Potency | activity change, negative = cytotoxicity |
| --- | --- | --- |
| CCN(CC)CC#CCOC(=O)C(O)(c1ccccc1)C1CCCCC1 (stereo unspecified) | 11.9 µM (active) |  |
| CC(=O)O[C@H]1C[C@@H]2CC[C@@H]3[C@H](CC[C@@]4(C)[C@H]3C[C@H]([N+]3(C)CCCCC3)[C@@H]4OC(C)=O)[C@@]2(C)C[C@@H]1[N+]1(C)CCCCC1 |  | 2.63% |
| CCN(CC)CCOC[C@H]1O[C@@H](O)[C@H](OCCN(CC)CC)[C@@H](O)[C@@H]1O |  | 18.9% |
| CN=C(N)NCCC[C@H](N)C(=O)O |  | 13.3% |
| CSCC[C@H](NC(=O)[C@H](Cc1ccc(OS(=O)(=O)O)cc1)NC(=O)[C@@H](N)CC(=O)O)C(=O)NCC(=O)N[C@@H](Cc1c[nH]c2ccccc12)C(=O)N[C@@H](CCSC)C(=O)N[C@@H](CC(=O)O)C(=O)N[C@@H](Cc1ccccc1)C(N)=O | inactive |  |
| CCOC(=O)COc1ccc2c(=O)cc(-c3ccccc3)oc2c1 | 29.8 µM (active) |  |
| CC[C@@H](C)[C@H](N)C(=O)O |  | 3.96% |
| CCCCCCCCCCCC[n+]1ccc2ccccc2c1 | 0.168 µM (active) |  |
| O=C1CC[C@@H](C(=O)N[C@H]2C[C@@H]2c2ccccc2)N1 |  | 14.4% |
| CC(C)(S)C(=O)N[C@@H](CS)C(=O)O | inactive |  |
| CC(C)(C)C(=O)OCC(=O)[C@H]1CC[C@H]2[C@@H]3CCC4=CC(=O)CC[C@]4(C)[C@H]3CC[C@]12C |  | 13.7% |
| NC[C@H]1O[C@H](O[C@H]2[C@H](O)[C@@H](O[C@H]3O[C@H](CO)[C@@H](O)[C@H](N)[C@H]3O)[C@H](N)C[C@@H]2N)[C@H](N)C[C@@H]1O |  | 7.71% [at 31.4 µM] |
| C/C(=C\C(=O)OCCCCCCCCC(=O)O)C[C@@H]1OC[C@H](C[C@@H]2O[C@H]2[C@@H](C)[C@H](C)O)[C@@H](O)[C@H]1O | 1.5 µM (active) |  |
| O=[N+]([O-])c1ccc(O)c2ncccc12 | 2.98 µM (active) |  |
| Cc1cc(Br)ccc1NC(=O)CCl | 5.45 µM (active) |  |
| O=P(O)(O)C(O)(Cn1ccnc1)P(=O)(O)O |  | 2.88% |
| CCOc1ccc(S(=O)(=O)O)c2cccnc12 |  | -3.35% |
| FC(F)(F)COCC(F)(F)F |  | 1.65% |
| CC(=NCc1ccccc1)c1ccccc1O |  | 5.37% |

| SMILES | Potency | activity change, negative = cytotoxicity |
| --- | --- | --- |
| CC(=O)OCC(=O)[C@@]1(O)CC[C@H]2[C@@H]3CCC4=CC(=O)CC[C@]4(C)C3=CC[C@@]21C |  | 2.53% |
| O=C(O)/C=C/C(=O)Nc1ccc(S(=O)(=O)Nc2nccs2)cc1 |  | 2.42% |
| Cc1onc(-c2c(F)cccc2Cl)c1C(=O)N[C@@H]1C(=O)N2[C@@H]1SC(C)(C)[C@@H]2C(=O)O | inactive |  |
| O=C(O)c1cc2cc(Cc3cccnc3)ccc2o1 |  | 5.7% |
| CC[C@@H](C)[C@@H](N)C1=N[C@H](C(=O)N[C@@H](CC(C)C)C(=O)N[C@@H](CCC(=O)O)C(=O)N[C@@H](C(=O)N[C@@H]2CCCCNC(=O)[C@@H](CC(N)=O)NC(=O)[C@@H](CC(=O)O)NC(=O)[C@@H](Cc3cnc[nH]3)NC(=O)[C@@H](Cc3ccccc3)NC(=O)[C@@H]([C@H](C)CC)NC(=O)[C@@H](CCCN)NC2=O)[C@@H](C)CC)CS1 (X1-LE[d(aIle)][dK][dOrn][dI][dF][dH][dD][dN]; lactam 4-C) | inactive |  |
| NC(=O)[C@H]1O[C@@H](O)[C@H](O)[C@@H](O)[C@@H]1O |  | 18.3% |
| CC(C)C[C@H](NC(=O)[C@@H](COC(C)(C)C)NC(=O)[C@H](Cc1ccc(O)cc1)NC(=O)[C@H](CO)NC(=O)[C@H](Cc1c[nH]c2ccccc12)NC(=O)[C@H](Cc1cnc[nH]1)NC(=O)[C@@H]1CCC(=O)N1)C(=O)N[C@@H](CCCN=C(N)N)C(=O)N1CCC[C@H]1C(=O)NNC(N)=O | inactive |  |
| Cc1c(N)nc([C@H](CC(N)=O)NC[C@H](N)C(N)=O)nc1C(=O)N[C@H](C(=O)N[C@H](C)[C@@H](O)[C@H](C)C(=O)N[C@H](C(=O)NCCc1nc(-c2nc(C(=O)NCCCCN=C(N)N)cs2)cs1)[C@@H](C)O)[C@@H](O[C@@H]1O[C@@H](CO)[C@@H](O)[C@H](O)[C@@H]1O[C@H]1O[C@H](CO)[C@@H](O)[C@H](OC(N)=O)[C@@H]1O)c1cnc[nH]1 | 4.22 µM (active) and 1.5 µM (active) |  |
| NC(N)=NCCCCN=C(N)N |  | -3.24% |
| COc1ccc(/C=N/NC(=O)c2ccncc2)c(C(=O)O)c1OC |  | 3.64% |
| O=C1CCC(c2ccc(-n3ccnc3)cc2)=NN1 |  | 6.52% |
| Cc1cnc(C(=O)O)c[n+]1[O-] | inactive |  |
| COc1c(Br)cc(Br)c(C)c1Br |  | 10.8% |
| NCC(O)CC(=O)O (stereo unspecified) |  | 2.3% |
| O=C(N[C@H](CO)[C@H](O)c1ccc([N+](=O)[O-])cc1)C(Cl)Cl | 5.96 µM (active) and 15.4 µM (active) |  |
| O=C(CCCN1CCN2CCCC2C1)c1ccc(F)cc1 (stereo unspecified) | 11.9 µM (active) |  |
| Nc1nc(/C(=C/CC(=O)O)C(=O)N[C@@H]2C(=O)N3C(C(=O)O)=CCS[C@H]23)cs1 |  | 11.7% |
| O=C1c2ccccc2CN2C(=O)c3ccccc3CN12 |  | 1.38% |
